This is part of a sample that, as a whole, favours compounds with a hit. Of some 79,000 tested, about 15% had one in any assay. Calls of active or inactive are those of the source. Cut-off read from the data, not from the text of the source: active = growth inhibition above about 70%; inactive = the rest.
Columns and labels:
[1] = NCI Yeast Anticancer Drug Screen. Data for the rad50 strain (AID 155);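 note: 0% = growth of vehicle-only cultures of the same strain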; settings: S. cerevisiae rad50 strain growth inhibition, active compounds read high; at 50.0 µM unless noted
How it was run: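 Vehicle-treated cultures provide the reference for the growth inhibition reported for compound-exposed, repair-deficient yeast.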

[2] = NCI Yeast Anticancer Drug Screen. Data for the mec2-1 strain (AID 157); settings: S. cerevisiae mec2-1 strain, active compounds read high; at 50.0 µM unless noted
How it was run: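 Mutant yeast (mec2-1) grown with compound; growth inhibition relative to vehicle control reported.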

[3] = NCI Yeast Anticancer Drug Screen. Data for the sgs1 mgt1 strain (AID 161);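 note: 0% = growth of cultures given vehicle only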; settings: S. cerevisiae sgs1 mgt1 strain, active compounds read high; at 50.0 µM unless noted
How it was run: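 Compounds are added to genetically altered yeast, and growth is compared with cultures given vehicle alone to give percent inhibition.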

[4] = NCI Yeast Anticancer Drug Screen. Data for the cln2 rad14 strain (AID 165);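 note: 0% = growth equal to vehicle treated cultures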; settings: S. cerevisiae cln2 rad14 strain, active compounds read high; at 50.0 µM unless noted
How it was run: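 Readout is yeast growth inhibition versus vehicle-treated controls, using a strain with cln2 and rad14 alterations exposed to compound.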

[5] = NCI Yeast Anticancer Drug Screen. Data for the bub3 strain (AID 167); settings: S. cerevisiae bub3 mutant strain, active compounds read high; at 50.0 µM unless noted
How it was run: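 Mutant yeast screening strain plus compound; vehicle-treated cultures serve as the 0% inhibition reference.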

[6] = NCI Yeast Anticancer Drug Screen. Data for the mlh1 rad18 strain (AID 175); settings: S. cerevisiae mlh1 rad18 strain growth inhibition, active compounds read high; at 50.0 µM unless noted
How it was run: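 Genetically defined yeast (DNA repair-deficient) exposed to compounds; growth inhibition determined relative to vehicle.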

Measured: growth inhibition

CCCCSCC(N)CO (stereo not given)
inactive: [1] 9.05% | [2] 5.2% | [3] 10.7% | [4] -34.2% | [5] 0.55% | [6] 1.75%

CCCCCCCCCCCCC
inactive: [1] -36.4% | [2] -45.8% | [3] -18.2% | [4] 3.7% | [5] -50% | [6] -20.9%

O=C(Cc1nc2ccc(C(=O)c3ccccc3)cc2[nH]c1=O)C(=O)Nc1ccc(C(F)(F)F)cc1[N+](=O)[O-]
inactive: [1] 8.45% | [2] 14.7% | [3] -3.9% | [4] -6.25% | [5] -12.1% | [6] 18.1%

Cc1nnc(-n2cccc2)s1
inactive: [1] 0.8% | [2] -18.9% | [3] -5.3% | [4] -3.55% | [5] -4.1% | [6] 3.25%

FC1=C(F)C2(F)C3CCC(O3)C2(F)C(Br)=C1F (stereo not given)
inactive: [1] -9.6% | [2] -3.3% | [3] 3.2% | [4] -1.35% | [5] -6.15% | [6] 4.5%
